Data: the supplement of paper PMC7724964

T1: CLTC 1-363 Clathrin_propel+Clathrin-link (domain begin residue: 1, domain end residue: 363), Q00610
T1 chain: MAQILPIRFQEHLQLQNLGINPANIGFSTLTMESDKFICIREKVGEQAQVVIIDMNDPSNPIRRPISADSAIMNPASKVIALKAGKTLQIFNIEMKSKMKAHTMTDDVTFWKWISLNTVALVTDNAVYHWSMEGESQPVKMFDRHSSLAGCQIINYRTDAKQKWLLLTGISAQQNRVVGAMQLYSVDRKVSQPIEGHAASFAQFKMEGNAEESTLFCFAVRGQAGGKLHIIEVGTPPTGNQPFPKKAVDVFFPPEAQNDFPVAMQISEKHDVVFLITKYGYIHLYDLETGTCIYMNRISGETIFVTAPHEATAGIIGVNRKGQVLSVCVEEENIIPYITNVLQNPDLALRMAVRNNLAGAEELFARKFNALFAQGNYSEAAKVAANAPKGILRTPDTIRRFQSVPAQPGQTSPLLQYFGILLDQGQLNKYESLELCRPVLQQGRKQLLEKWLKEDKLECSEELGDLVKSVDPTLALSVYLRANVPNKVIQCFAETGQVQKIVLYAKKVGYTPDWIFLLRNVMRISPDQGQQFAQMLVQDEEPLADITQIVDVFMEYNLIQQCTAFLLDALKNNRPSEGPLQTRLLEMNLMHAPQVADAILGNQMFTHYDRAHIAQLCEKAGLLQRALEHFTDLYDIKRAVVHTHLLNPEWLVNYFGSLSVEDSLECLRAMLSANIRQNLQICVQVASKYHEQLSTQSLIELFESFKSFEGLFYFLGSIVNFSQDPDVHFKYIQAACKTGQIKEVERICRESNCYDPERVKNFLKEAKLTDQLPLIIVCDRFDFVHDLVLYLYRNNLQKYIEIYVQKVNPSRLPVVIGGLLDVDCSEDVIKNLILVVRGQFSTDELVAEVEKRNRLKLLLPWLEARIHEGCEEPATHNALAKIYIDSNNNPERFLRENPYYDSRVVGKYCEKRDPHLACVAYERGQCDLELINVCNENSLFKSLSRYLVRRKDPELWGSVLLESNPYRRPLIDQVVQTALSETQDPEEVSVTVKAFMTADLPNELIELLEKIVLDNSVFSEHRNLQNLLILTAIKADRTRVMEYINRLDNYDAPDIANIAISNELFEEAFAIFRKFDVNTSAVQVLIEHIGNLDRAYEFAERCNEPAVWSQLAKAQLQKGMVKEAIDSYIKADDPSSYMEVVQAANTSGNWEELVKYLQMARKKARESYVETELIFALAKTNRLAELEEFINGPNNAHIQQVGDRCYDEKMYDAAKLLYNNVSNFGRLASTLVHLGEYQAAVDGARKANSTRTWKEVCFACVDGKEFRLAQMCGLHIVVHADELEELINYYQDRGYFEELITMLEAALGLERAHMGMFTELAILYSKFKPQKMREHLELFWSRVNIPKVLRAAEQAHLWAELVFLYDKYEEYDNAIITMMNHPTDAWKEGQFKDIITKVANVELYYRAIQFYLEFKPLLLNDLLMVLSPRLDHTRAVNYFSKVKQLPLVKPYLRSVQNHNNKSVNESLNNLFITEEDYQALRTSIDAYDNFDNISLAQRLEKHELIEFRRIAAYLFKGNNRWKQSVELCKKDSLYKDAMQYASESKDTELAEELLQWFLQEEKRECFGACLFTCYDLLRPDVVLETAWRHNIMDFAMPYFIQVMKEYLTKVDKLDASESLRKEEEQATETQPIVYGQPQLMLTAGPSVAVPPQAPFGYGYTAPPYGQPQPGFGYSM

T2: CAPN2 513-700 EF-hand_8 (domain begin residue: 513, domain end residue: 700), P17655
T2 chain: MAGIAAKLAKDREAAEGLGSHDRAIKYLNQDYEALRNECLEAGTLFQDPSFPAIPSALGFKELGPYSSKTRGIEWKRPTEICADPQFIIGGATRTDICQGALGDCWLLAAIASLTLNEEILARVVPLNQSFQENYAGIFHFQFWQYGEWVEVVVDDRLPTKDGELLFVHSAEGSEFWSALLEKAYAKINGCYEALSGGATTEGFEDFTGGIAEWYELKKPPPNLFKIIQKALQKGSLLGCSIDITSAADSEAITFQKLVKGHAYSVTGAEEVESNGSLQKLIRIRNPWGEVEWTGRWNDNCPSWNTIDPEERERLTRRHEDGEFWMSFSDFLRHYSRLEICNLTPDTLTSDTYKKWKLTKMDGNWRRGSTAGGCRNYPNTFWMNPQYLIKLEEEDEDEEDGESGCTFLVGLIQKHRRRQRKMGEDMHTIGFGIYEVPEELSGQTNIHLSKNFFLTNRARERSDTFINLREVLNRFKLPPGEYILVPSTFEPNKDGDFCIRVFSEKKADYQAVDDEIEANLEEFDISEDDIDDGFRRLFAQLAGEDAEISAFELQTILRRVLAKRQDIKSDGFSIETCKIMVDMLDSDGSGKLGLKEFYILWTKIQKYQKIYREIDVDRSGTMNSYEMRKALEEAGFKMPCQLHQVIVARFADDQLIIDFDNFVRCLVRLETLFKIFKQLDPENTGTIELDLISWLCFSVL

T3: CD2BP2 256-341 GYF (domain begin residue: 256, domain end residue: 341), O95400
T3 chain: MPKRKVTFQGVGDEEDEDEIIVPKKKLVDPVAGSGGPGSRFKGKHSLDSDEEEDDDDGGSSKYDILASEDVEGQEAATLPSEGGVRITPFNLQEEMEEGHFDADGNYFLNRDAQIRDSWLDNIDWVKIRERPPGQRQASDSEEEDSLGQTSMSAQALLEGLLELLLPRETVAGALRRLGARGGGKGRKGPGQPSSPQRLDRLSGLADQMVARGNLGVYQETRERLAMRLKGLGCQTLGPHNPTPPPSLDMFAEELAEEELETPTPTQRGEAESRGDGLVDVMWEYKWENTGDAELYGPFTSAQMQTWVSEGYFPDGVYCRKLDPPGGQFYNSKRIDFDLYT

T4: BTN1A1 285-479 SPRY (domain begin residue: 285, domain end residue: 479), Q13410
T4 chain: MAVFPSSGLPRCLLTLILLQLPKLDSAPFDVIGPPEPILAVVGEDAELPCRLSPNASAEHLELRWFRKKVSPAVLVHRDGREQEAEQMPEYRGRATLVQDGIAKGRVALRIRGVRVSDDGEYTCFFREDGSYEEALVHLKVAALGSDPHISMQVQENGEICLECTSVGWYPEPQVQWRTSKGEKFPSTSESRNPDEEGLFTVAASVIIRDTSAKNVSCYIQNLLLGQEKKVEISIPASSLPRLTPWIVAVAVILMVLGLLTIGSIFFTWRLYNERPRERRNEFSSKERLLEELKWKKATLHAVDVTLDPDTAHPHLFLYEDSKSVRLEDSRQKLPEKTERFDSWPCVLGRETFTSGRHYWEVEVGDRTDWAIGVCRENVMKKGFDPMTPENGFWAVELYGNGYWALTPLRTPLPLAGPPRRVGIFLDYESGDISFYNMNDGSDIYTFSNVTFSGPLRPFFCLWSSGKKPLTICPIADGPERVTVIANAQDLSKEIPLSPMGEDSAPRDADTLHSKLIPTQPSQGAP


Target: T1, CLTC 1-363 …
Experiment: phage ELISA signal ratio (GST-PRM binding over GST background); higher = stronger binding of peptide-phage to the PRM
Description: (§1)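 Phage-displayed random hexadecapeptides (Cys-free, flanked by invariant Gly linkers, fused to the M13 P8 major coat protein) were selected over 5 rounds against GST-fused human PRM domains. Individual clones from rounds 4-5 were tested by phage ELISA, and positive clones binding the target but not GST were sequenced. Values are the ELISA signal ratio of target over background (GST); the background signal is given separately.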

Row | Binder | phage ELISA signal ratio
1 | SDGDLIWWDWAYNAEQ | 15.9
2 | WPNLEWMWDDEDMQFH | 15.5

Target: T2, CAPN2 513-700 EF-hand_8 (domain begin …
Experiment: as above
Description: as §1

Row | Binder | phage ELISA signal ratio
3 | VTVPPWLMEMIMELMQ | 5.99
4 | ISESQIAQFVMAWMQQ | 22.5

Target: T3, CD2BP2 256-341 GYF (domain begin …
Experiment: as above
Description: as §1

Row | Binder | phage ELISA signal ratio
5 | YPYPPGWDSNYAQRVE | 19.2
6 | EDPTLKVGHPPGWSFK | 17.6
7 | GHPPGWSEFGWEHLVI | 16.2

Target: T4, BTN1A1 285-479 SPRY (domain begin …
Experiment: as above
Description: as §1

Row | Binder | phage ELISA signal ratio
8 | DWQYTYMPDMIPDWVM | 20.7
9 | LSSLETYKNHGLMFMF | 22.5
10 | VDGWWIARSEHLMQMA | 11.9
11 | FEQHWMQKQMAVRQIV | 13.6

The binders below were run against CKS1B 1-79 CKS (domain begin residue: 1, domain end residue: 79), P61024 in the same assay as above.
Description: as §1

Chain of CKS1B 1-79 CKS (domain begin residue: 1, domain end residue: 79), P61024 (P61024 whole entry): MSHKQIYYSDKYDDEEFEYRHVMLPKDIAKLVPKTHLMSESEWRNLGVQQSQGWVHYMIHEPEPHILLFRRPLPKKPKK

Row | Binder | phage ELISA signal ratio
12 | QQWDPSWYYPQELVKM | 20.5
13 | SQPEQMQWHTYDPYDL | 30.4
14 | GPLAWFLEDPYSSRVG | 11.1

What follows are binders tested against ARPC3 1-178 P21-Arc (domain begin residue: 1, domain end residue: 178), O15145 in the same assay as above.
Description: as §1

Row | Binder | phage ELISA signal ratio
15 | VPEWWWQGWDPHHVVE | 6.99

These binders were tested against CBX3 109-173 Chromo_shadow (domain begin residue: 109, domain end residue: 173), Q13185 in the same assay as above.
Description: as §1

Chain of CBX3 109-173 Chromo_shadow (domain begin residue: 109, domain end residue: 173), Q13185 (Q13185 whole entry): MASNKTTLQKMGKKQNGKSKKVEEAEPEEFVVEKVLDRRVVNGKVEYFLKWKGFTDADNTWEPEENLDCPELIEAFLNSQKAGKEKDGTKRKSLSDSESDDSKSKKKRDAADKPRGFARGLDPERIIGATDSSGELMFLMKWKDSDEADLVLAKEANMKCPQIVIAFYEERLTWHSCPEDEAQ

Row | Binder | phage ELISA signal ratio
16 | RDEAHMEWHFPSIWLT | 16.2
